# Assay results taken from PubChem BioAssay AID463173 (ICCB-Longwood Screening Facility, Harvard Medical School, 2010).
# Hit rate of the full screen: of about 52,000 compounds, about 4,300 (8.3%) were called active. Rule as the data show it: active = survival mostly below about 52% (no sharp cut-off); inactive = mostly above about 56%. The list comes from a sample in which actives are over-represented; it also holds similar structures and randomly drawn compounds.
# Test system: DeltatarO mutant
# Assay: S. aureus survival, RN4220 and DeltatarO strains – OD600, teichoic acid synthesis inhibitors, primary screen (AID 463173)
# Conditions: S. aureus RN4220 wild type/DeltatarO growth, OD600, 18 h, stronger effect = lower value, screened at 18.75 µg/mL (by protocol)
row,SMILES,survival
1,COc1ccccc1N1CCN(C(=O)COc2ccccc2C#N)CC1,81% (inactive)
2,COc1ccc(CCNC(=O)C(=O)NCC(c2ccc3c(c2)OCO3)N2CCOCC2)cc1OC (stereo unspecified),69% (inactive)
3,Cc1ccc(-n2nc(C)c3c(C)cc(=O)n(CC(=O)NC(C)C)c32)cc1,105% (inactive)
4,CCC(Oc1ccccc1)C(=O)Nc1ccc2oc(-c3ccc(OC)cc3)nc2c1 (stereo unspecified),111% (inactive)
5,COc1ccccc1NC(=O)CN1C(=O)CSc2ccc(S(=O)(=O)N3CCCC3)cc21,99% (inactive)
6,Cc1ccc(-c2nnc3ccccc3c2C(=O)Nc2ccc(F)cc2)cc1,100% (inactive)
7,CN(C)c1ccc(C(CNC(=O)c2c(F)cccc2Cl)N2CCOCC2)cc1 (stereo unspecified),25% (active)
8,CCc1ccc(CNC(=O)c2cccc(-n3cnc4cccnc43)c2C)cc1,88% (inactive)
9,Cc1ccc(/C=C/c2onc(C)c2S(=O)(=O)N2CCC(C(=O)NCc3ccco3)CC2)cc1,74% (inactive)
10,N#Cc1cnc(SCCc2ccccc2)nc1N,81% (inactive)
11,CC(=O)Nc1c(C)nn(-c2ccccc2)c1N1CCC(C(=O)Nc2ccc(F)cc2Cl)CC1,76% (inactive)
12,CCCCC(=O)Nc1cc(-c2nc3ccccc3o2)ccc1OC,7% (active)
13,Cc1cccc(N2CCN(c3ccc(NC(=O)c4ccccc4)cc3C(=O)O)CC2C)c1 (stereo unspecified),81% (inactive)
14,CCOC(=O)C1CCN(C(=O)c2ccc3c(=O)n4nc(Nc5ccccc5)sc4nc3c2)CC1,117% (inactive)
15,CC1(c2ccccc2)CC(C)(C)N(C(=O)c2cccc(Cl)c2)c2ccccc21 (stereo unspecified),8% (active)
16,CCCCNC(=O)Cn1c(=O)cc(C)c2c(C)nn(-c3ccc(CC)cc3)c21,55% (inactive)
17,CCOc1ccc(CCNC(=O)c2ccc(-n3c(C)cc4c3CCC(C)C4)cc2)cc1OCC (stereo unspecified),82% (inactive)
18,Cc1cc(=O)n2c([nH]c3ccccc32)c1C(=O)O,61% (inactive)
19,CCn1c(=O)c2cc(C(=O)Nc3cc(OC)c(OC)c(OC)c3)sc2c2ccccc21,41% (active)
20,O=C(CCn1c(=O)c2sccc2n(Cc2ccc(F)cc2)c1=O)NCc1ccc2c(c1)OCO2,89% (inactive)
21,CCCc1ncc(C(O)c2ccccc2OC)n1C (stereo unspecified),85% (inactive)
22,Cc1ccc(C)c(N2CCN(C3=C(c4ccccc4)C(=O)c4ccccc43)CC2)c1,100% (inactive)
23,CCOC(=O)COc1ccc(C2C(C(=O)OC)=C(C)NC3=C2C(=O)c2ccccc23)cc1Cl (stereo unspecified),119% (inactive)

row,SMILES,survival
1,CC(C)Oc1ccc(C(=O)N(Cc2ccco2)Cc2cccs2)cc1,36% (active)
2,Cc1ccc(-c2nnn3c2nc(NCCc2ccccc2)c2ccccc23)cc1,112% (inactive)
3,Cc1ccc(NC(=O)/C(C#N)=C/c2ccc(C)o2)cc1,79% (inactive)
4,Cc1ccccc1CNC(=O)C(=O)NCC(c1ccco1)S(=O)(=O)c1ccccc1 (stereo unspecified),92% (inactive)
5,Cc1ccc(NC(=S)N(Cc2ccco2)Cc2cc3cc(C)c(Cl)cc3[nH]c2=O)cc1,82% (inactive)
6,CCN(CC)C(=O)C1CCN(c2nnc(C)c3c(C)n(-c4ccc(Cl)cc4)nc23)CC1,95% (inactive)
7,Cc1cccc(C)c1OCc1nc2c3cnn(-c4cccc(F)c4)c3ncn2n1,78% (inactive)
8,Cn1c(=O)n(C)c2cc(N3CCOCC3)c(NC(=O)c3ccc(Cl)cc3)cc21,87% (inactive)
9,CC1=C(C(=O)Nc2ccc(C)cc2C)C(c2ccccc2C)n2ncnc2N1 (stereo unspecified),100% (inactive)
10,O=C1C2C3C=CC(C3)C2C(=O)N1CCN1C(=O)C2C3C=CC(C3)C2C1=O (stereo unspecified),101% (inactive)
11,COc1ccc(Br)cc1CNC(=O)CN1C(=O)CCCc2ccccc21,80% (inactive)
12,COc1cccc(C(=O)Nc2nc3ccc(S(=O)(=O)N4CCCC4)cc3s2)c1,79% (inactive)
13,Cc1ccc(Nc2c(-c3c[nH]c4ccccc34)nc3ccccn23)cc1,114% (inactive)
14,Cc1ccccc1CN1c2ccccc2-c2nc(SCC(=O)NCCc3ccccc3)ncc2S1(=O)=O,66% (inactive)
15,CCN(CC)c1cc(C)c2cc(NC(=O)c3ccc(F)cc3Cl)ccc2n1,39% (active)
16,O=C(CSc1ncn(-c2ccccc2)n1)NC1CCCCC1,61% (inactive)
17,CC(=O)c1cccc(NC(=O)Cn2cnc3c2c(=O)n(C)c(=O)n3C)c1,44% (active)
18,O=C(CN1C(=O)C2CCCCN2c2ccc(C(=O)N3CCCC3)cc21)NCc1cccc(F)c1 (stereo unspecified),66% (inactive)
19,Cc1ccccc1C(=O)Nc1ccc(S(=O)(=O)N2CCC(c3nc4ccccc4s3)CC2)cc1,40% (active)
20,N#CCCCN1C(=O)C(=C(C#N)C#N)c2ccccc21,75% (inactive)
21,CCn1c2ccccc2c2cc(CN3CCN(Cc4ccccc4C)CC3)ccc21,-3% (active)
22,Cn1c(-c2cccc(Br)c2)cnc1NCc1cccc(F)c1,28% (active)
23,CNC(=O)c1ccc2nc(CCc3ccccc3)oc2c1,80% (inactive)

row,SMILES,survival
1,CC(=O)Nc1ccc(-c2cc(C(=O)O)c3c(-c4ccccc4)[nH]nc3n2)cc1,56% (inactive)
2,Cc1ccccc1Cn1c(=O)n(CCCCC(=O)NCCc2ccccc2)c(=O)c2ccccc21,83% (inactive)
3,COC(=O)c1cc2oc3ccccc3c2n1Cc1ccc(C)cc1,93% (inactive)
4,COc1ccc(NS(=O)(=O)c2ccc3c(c2)CCN3C(=O)CCC(=O)O)cc1Cl,93% (inactive)
5,Cc1cc(C)c(NC(=O)C(C)n2nc(-c3ccc(C)c(C)c3)ccc2=O)c(C)c1 (stereo unspecified),63% (inactive)
6,Cc1ccc(NC(=O)C2CCN(S(=O)(=O)c3c(C)noc3C)CC2)cc1C,91% (inactive)
7,CCOC(=O)c1c(S(=O)(=O)NCC(=O)Nc2cccc(CC)c2)c(C)n(C)c1C,84% (inactive)
8,CCCCOC(=O)OC1CCS(=O)(=O)C1 (stereo unspecified),66% (inactive)
9,CC(C)Oc1ccc(C(=O)N2CC(=O)Nc3ccc(F)cc3C2c2ccc(F)cc2)cc1 (stereo unspecified),53% (inactive)
10,COc1ccc(NCc2nc3ccccc3n2CCOc2ccc(C)cc2)cc1,17% (active)
11,O=C(NCCCN1CCCCC1)c1sc2ncccc2c1-n1cccc1,92% (inactive)
12,Cc1nn(C)c(C)c1CCNC(=O)Nc1cccc(Cl)c1C,67% (inactive)
13,COc1ccc(-c2cc(C(F)(F)F)nc(SCC(=O)NCc3ccc(OC)c(OC)c3)n2)cc1,60% (inactive)
14,COc1ccc(-c2cn3c(n2)sc2cc(C(=O)NCC(C)c4ccccc4)ccc23)cc1 (stereo unspecified),65% (inactive)
15,CCCCn1c2ccc(F)cc2c2nnc(SCCN(CC)CC)nc21,178% (inactive)
16,COc1ccc(C2=C(Nc3ccc(C)cc3C)c3ccccc3C2=O)cc1,71% (inactive)
17,CCOc1ccc(-n2cc(-c3ccccc3)c3c(NC4CCCC4)ncnc32)cc1,104% (inactive)
18,COc1ccc(-c2noc(-c3ccc(N4CCN(c5ccccc5)CC4)c([N+](=O)[O-])c3)n2)cc1,49% (inactive)
19,N#Cc1ccccc1CSc1nnc(-c2ccccc2)o1,61% (inactive)
20,COc1cc2c(C(=O)N3CCN(c4ccc(F)cc4)CC3)cn(CC(C)C)c(=O)c2cc1OC,56% (inactive)
21,COc1ccc(-n2c(-c3ccc(C)cc3)cc3c2CC(C)(C)CC3=O)cc1Cl,80% (inactive)
22,COc1ccc(C(=O)Nc2ccc(N3CCN(c4ccccc4)CC3)c(C(=O)O)c2)cc1,94% (inactive)
23,COc1ccccc1/C=C/c1nc(C#N)c(NCC(C)C)o1,47% (active)

row,SMILES,survival
1,COc1ccc(-c2cc(C(=O)NCCc3ccccc3)c3cc(C(C)C)ccc3n2)cc1,76% (inactive)
2,CC(C)c1ccc(NC(=O)CN2CCC(n3nnc4ccccc43)CC2)cc1,69% (inactive)
3,COCC(=O)Nc1c(C(=O)Nc2ccc(C)cc2)oc2ccccc12,86% (inactive)
4,COCCCNC(=O)CSc1nc2ccccc2c(=O)n1Cc1ccco1,83% (inactive)
5,COc1cccc(C(=O)N(Cc2ccc(N(C)C)cc2)Cc2ccco2)c1,69% (inactive)
6,CC(=O)Nc1ccc(N(C(=O)Cn2nnc3ccccc32)C(C(=O)NCc2ccccc2)c2ccc(C)cc2)cc1 (stereo unspecified),38% (active)
7,N#Cc1c(NC(=O)C(F)(F)F)oc(-c2ccccc2)c1-c1ccccc1,12% (active)
8,Cc1cccc(Cn2c(-c3ccccc3)nc3ccccc32)c1,-2% (active)
9,CCCCN(C)CCNC(=O)C1CCN(c2nc3ccc(CC)cc3s2)CC1,45% (inactive)
10,CCC(C)c1ccc(OCC(=O)Nc2cccc3ccc(C)nc23)cc1 (stereo unspecified),-3% (active)
11,CCCCOc1ccc(C2C(=O)N(C3CCCCC3)CC(=O)N2C2CCCCC2)cc1 (stereo unspecified),94% (inactive)
12,COc1nnc(-c2ccc(N3CCCCC3)c(NC(=O)c3ccc(Cl)cc3)c2)c2ccccc12,107% (inactive)
13,COc1ccccc1NC(=O)c1cc(S(=O)(=O)N2CCN(c3ccccc3Cl)CC2)ccc1F,102% (inactive)
14,CCc1ccc(/C=C(/C#N)c2nc(-c3ccc(C)cc3)cs2)cc1,8% (active)
15,Cc1ccc(C(=O)N(Cc2ccc(N(C)C)cc2)Cc2ccco2)cc1,73% (inactive)
16,COc1cc(C(=O)Nc2ccc3oc(-c4ccc(C)c(Br)c4)nc3c2)cc(OC)c1OC,93% (inactive)
17,CCCCn1cnc2cc(NCc3ccccc3Cl)ccc21,-16% (active)
18,CC1CCCN(c2ncnc3c2nnn3C)C1 (stereo unspecified),75% (inactive)
19,COc1ccc(OC)c(NC(=O)c2cc3c(=O)n4cccc(C)c4nc3n2C)c1,65% (inactive)
20,Cc1cc(N2CCCCC2)nc2ccc(NC(=O)/C=C/c3ccc(OCCC(C)C)cc3)cc12,56% (inactive)
21,Cc1ccc(C(=O)Nc2ccc(S(=O)(=O)N3CCC(c4nc5ccccc5s4)CC3)cc2)cc1,61% (inactive)
22,Cc1cc(C)n(C(C)CC(=O)NCc2ccc(Cl)cc2)n1 (stereo unspecified),69% (inactive)
